Laboratory results as given in PubChem BioAssay (EPA / NIEHS).
Calls of active or inactive are those of the source. How the source made its calls: active means hit-call score of the fitted dose curve at least 0.9, where 1 is the maximum; inactive means score below 0.9.

These molecules were tested on Thrombomodulin, THBD (gene 7056) (assay: BSK_3C_Thrombomodulin: BioMAP Diversity Plus: 3C Assay for Thrombomodulin Biomarker Activity (AID 2283029)). Conditions: primary human endothelial cells (HUVEC); actives raise or lower the signal.
In short: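 In a multiplexed primary-cell system, human umbilical vein endothelium received chemical and was assayed 24 h later for thrombomodulin by ELISA. Parallel cultures were SRB-stained (0.1% SRB after 10% TCA fixation, read at 560 nm) to flag cytotoxicity.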

outcome, inactive:
CS(=O)(=O)OCCCCOS(C)(=O)=O, CCN(CC)C(=O)N(CC)CC, Cc1cc(CCC(=O)OCCOCCOCCOC(=O)CCc2cc(C)c(O)c(C(C)(C)C)c2)cc(C(C)(C)C)c1O, CN(C)C(=S)SC(=S)N(C)C, C=C(C)C(=O)OCCOCCOCCOCCOC(=O)C(=C)C, IC(I)I

These molecules were tested on Urokinase-type plasminogen activator receptor (uPAR), PLAUR (gene 5329) (assay: BSK_4H_uPAR: BioMAP Diversity Plus: 4H Assay for Urokinase-type plasminogen activator receptor (uPAR) Biomarker Activity (AID 2283030)). Conditions: primary human endothelial cells (HUVEC); actives raise or lower the signal.
In short: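 uPAR level read by ELISA on HUVEC cultures (BioMAP 4H) 24 h post-dosing, analyzed for gain or loss relative to DMSO. Parallel SRB staining assessed overt cytotoxicity.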

outcome, inactive:
CS(=O)(=O)OCCCCOS(C)(=O)=O, CCN(CC)C(=O)N(CC)CC, Cc1cc(CCC(=O)OCCOCCOCCOC(=O)CCc2cc(C)c(O)c(C(C)(C)C)c2)cc(C(C)(C)C)c1O, CN(C)C(=S)SC(=S)N(C)C, C=C(C)C(=O)OCCOCCOCCOCCOC(=O)C(=C)C, IC(I)I
